PLCg1 inh: inhibitors of human phospholipase C gamma1 | P19174 | purified PLC-gamma1, fluorogenic substrate, fluorescence | inhibition, % at 12.2 µM | hit rate 0.84% among 370,000; in the data active means inhibition above about 9.5%
PLC-beta3 inh: PLC-beta3 (human) inhibition, primary screen; Q01970; Purified PLC-beta3, fluorogenic substrate, fluorescence; inhibition, % at 12.2 µM; hit rate 0.18% among 370,000; AID 720704; in the data active means inhibition above about 11%;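 further: 0% = median of compound wells on plate and 100% = full blocker control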
ADAM17 inh: inhibitors of human ADAM17. P78536. recombinant ADAM17, EDANS/DABCYL FRET peptide cleavage. inhibition, % at 6.95 µM. hit rate 0.83% among 370,000. AID 720648;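 active means inhibition above the mean of compounds lying between control limits plus 3 SD, set per campaign, cut at about 8.5% in these data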;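 further: 0% = DMSO-only wells as the low control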
Target sequence (P78536 215-824 limits assumed): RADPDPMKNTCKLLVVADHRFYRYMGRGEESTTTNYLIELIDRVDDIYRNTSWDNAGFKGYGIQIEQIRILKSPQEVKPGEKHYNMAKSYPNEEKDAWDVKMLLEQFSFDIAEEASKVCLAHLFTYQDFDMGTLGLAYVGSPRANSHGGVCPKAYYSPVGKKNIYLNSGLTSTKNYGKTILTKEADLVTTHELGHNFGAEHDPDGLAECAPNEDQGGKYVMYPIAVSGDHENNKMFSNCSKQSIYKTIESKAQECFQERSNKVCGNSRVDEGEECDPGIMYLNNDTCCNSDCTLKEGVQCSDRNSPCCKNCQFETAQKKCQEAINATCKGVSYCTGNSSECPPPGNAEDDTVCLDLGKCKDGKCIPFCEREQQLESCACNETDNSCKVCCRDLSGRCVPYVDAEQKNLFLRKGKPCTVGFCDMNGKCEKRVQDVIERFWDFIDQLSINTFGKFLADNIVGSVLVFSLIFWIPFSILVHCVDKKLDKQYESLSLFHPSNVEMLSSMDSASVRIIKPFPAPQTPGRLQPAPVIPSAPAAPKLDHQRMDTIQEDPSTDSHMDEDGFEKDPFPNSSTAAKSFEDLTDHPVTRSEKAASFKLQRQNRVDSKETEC
proKLK7 act: activators of human kallikrein-7 zymogen; P49862; purified proKLK7, EDANS-DABCYL substrate fluorescence; 100% is mature enzyme control, 0% vehicle; activation, % at 7 µM; hit rate 0.9% among 370,000;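 active means activation above the mean of all tested compounds plus 3 SD, computed per campaign excluding outliers beyond control limits, cut at about 13% in these data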
ADAM10 inh: inhibits human ADAM10; O14672; recombinant ADAM10, EDANS/DABCYL FRET peptide cleavage, 3 h; inhibition, % at 7 µM; hit rate 0.62% among 370,000; AID 720582;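 active means inhibition above a per-campaign cutoff equal to the mean of compounds falling between control-based bounds plus 3 SD, cut at about 20% in these data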;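 further: 0% = DMSO wells while the 100% control is not disclosed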
ADAM10 confirm: confirmation of inhibitors of human ADAM10; shares compounds with ADAM10 inh; inhibition, % at 6.95 µM; ADAM10 QFRET peptide cleavage, EDANS fluorescence; hit rate 1% among 2,100;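 active means inhibition above about 20% chosen separately for each screening run, limit read from the data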;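 further: 0% = DMSO wells and 100% = marimastat wells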
ADAM17 ctr: counter-screen for ADAM10 exosite inhibitors: inhibitors of human ADAM17; shares compounds with ADAM10 inh; ADAM17 QFRET peptide cleavage, EDANS fluorescence; inhibition, % at 6.95 µM; hit rate 0.5% among 2,100; AID 743214;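 active means mean triplicate inhibition above the solvent-only control wells' mean plus 3 SD, cut at about 12% in these data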;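 further: 0% = DMSO wells and 100% = marimastat wells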
Numbers without * were called inactive; i = inactive; . = no result given. Hits are enriched below; roughly 2.9% of the tested compounds scored in any of these assays.

SMILES	PLCg1 inh	PLC-beta3 inh	ADAM17 inh	proKLK7 act	ADAM10 inh	ADAM10 confirm	ADAM17 ctr
COc1ccc(S[C@]2(C(=O)N3CCOCC3)CC(=O)N(P(=O)(OC)OC)[C@@H]2c2ccc(OC)cc2)cc1	0	-1	-2	1	-7	.	.
Clc1ccc(CSc2nnc(-c3cccs3)o2)cc1Cl	-1	0	-1	0	-3	.	.
CN1C(=O)c2cc(NC(=O)Nc3ccccc3)ccc2OC[C@H]2O[C@@H](CC(=O)N[C@H]3CCN(Cc4ccccc4)C3)CC[C@@H]21	5	5	-1	0	6	.	.
CCCCOCCCNC(=O)C[C@H]1C[C@@]2(C(=O)OC)C(=C[C@H](C(C)(C)C)O[C@@H]2C)N(Cc2cccc3ccccc23)C1=O	1	5	8	2	21*	10	3
CC(C)C(=O)OCC(=O)Nc1ccc(N=Nc2ccccc2)cc1	6	6	7	0	25*	0	1
CC(O)(c1ccc(F)c(F)c1)c1nc(-c2cc(F)cc(F)c2)cs1 (stereo not drawn)	1	3	5	1	20*	4	2
COc1ccc(CNC2CCC23CCC(C)CC3)cc1 (stereo not drawn)	0	-1	-6	.	-9	.	.
COC(=O)[C@]12C[C@H](CC(=O)NCc3cccc(C(F)(F)F)c3)C(=O)N(Cc3cccc4ccccc34)C1=C[C@H](C(C)C)O[C@@H]2C1CC1	-1	1	3	0	25*	10	3
COc1ccc(Cl)cc1NC(=O)C(C)OC(=O)c1ccc(NS(=O)(=O)c2ccc3[nH]c(=O)[nH]c3c2)cc1 (stereo not drawn)	0	2	7	1	22*	5	1
CCN(CC)c1ccc(-c2nn3c(-c4ccccc4Cl)nnc3s2)cc1	-173	-239	-240	-33	i	.	.
CCOC(=O)C1C(=O)C=C(C)C(C(=O)OCC)C1c1cccc([N+](=O)[O-])c1 (stereo not drawn)	4	-4	1	0	20*	2	0
COc1ccccc1CNC(=O)c1ccc(-c2ccccc2Cl)o1	-2	-6	12*	0	21*	10	2
Cc1ccc(S(=O)(=O)N(CC(=O)Nc2ccccc2-c2ccccc2)c2ccc(C)cc2C)cc1	1	2	5	0	10	.	.
OC(COc1ccc2c(c1)CCC2)CN1CCN(c2ccccc2F)CC1 (stereo not drawn)	1	0	2	0	20*	2	0
COc1ccccc1NC(=O)CN(c1ccc(C23CC4CC(CC(C4)C2)C3)cc1)S(C)(=O)=O	4	5	4	0	22*	16	5
Cc1ccc(C)c(NC(=O)CSc2nc(C)cc(C)c2C#N)c1	-8	-1	-9	0	-9	.	.
COCCN1C(=O)N(c2cccc(C)c2)C(=O)C1CC(=O)Nc1ccc(OC)cc1 (stereo not drawn)	0	-2	-2	-1	20*	0	0
O=C(Nc1cccc(O)c1)c1cccc(S(=O)(=O)N2CCCC2)c1	0	0	-4	1	-1	.	.
COc1ccc(S(=O)(=O)NC(C)C(=O)Nc2cccc(C(C)=O)c2)cc1 (stereo not drawn)	4	0	6	0	31*	0	1
O=C(CSc1cn[nH]n1)Nc1nc2ccccc2s1	2	-3	2	0	20*	1	0
CCCN(CCC)S(=O)(=O)c1ccc(C(=O)NCc2n[nH]c(=S)n2-c2ccc(Cl)c(Cl)c2)cc1	5	-2	6	0	24*	1	1
Cc1nn(-c2ccccc2)nc1-c1nnc(-c2ccc(C(F)(F)F)cc2)o1	1	-9	-6	0	-9	.	.
CC(=O)c1ccc(OCC(=O)N2CCN(S(=O)(=O)c3ccc(C)cc3C)CC2)cc1	1	-7	0	0	84*	-1	0
Cc1nn(-c2ccccc2)c(C)c1NC(=O)Cc1cccs1	-1	0	-2	-1	4	.	.
O=C(CCCn1c(=O)oc2ccccc21)NNC(=O)COc1ccc(F)cc1	1	-4	-3	0	0	.	.
SMILES	PLCg1 inh	PLC-beta3 inh	ADAM17 inh	proKLK7 act	ADAM10 inh	ADAM10 confirm	ADAM17 ctr
Cn1cccc1/C=N/NC(=O)c1cc2ccccc2cc1O	-48	-87	1	-3	23*	8	5
C[C@@]12C(=O)N(CCc3c[nH]c4ccccc34)CC(=O)N1[C@H]1c3ccccc3OC[C@@H]1[C@@H]2c1ccccc1	2	3	8	0	22*	5	2
c1nc(NC[C@@H]2CCCO2)c2cc(-c3ccc4c(c3)OCO4)ccc2n1	-113	-169	-29	.	-76	.	.
CC1=C2CCCC[C@@]23C2C(=O)N(C)C(=O)[C@@H]2ON3OC1 (stereo partly drawn)	1	6	0	0	-4	.	.
Cc1ccc(N2CC(C(=O)Nc3nnc(SCC(N)=O)s3)CC2=O)cc1 (stereo not drawn)	0	-5	0	0	81*	1	-1
O=C(N/N=C\c1ccc(Cl)cc1Cl)c1sccc1-n1cccc1	-4	-6	2	0	20*	7	2
Cc1scc(C(=O)NNC(=S)NC(C)c2ccccc2)c1C (stereo not drawn)	7	6	5	0	27*	0	0
Brc1cccc(Cn2ccc3ccc(-c4ccc5ccn(Cc6cccc(Br)c6)c5c4)cc32)c1	-12	-19	-7	-4	-21	.	.
CCCCCCN1CCS(=O)(=O)N(Cc2ccc(F)cc2)C(C(=O)OC)C1 (stereo not drawn)	1	-4	-8	-1	-12	.	.
CC(C)C[C@H](NC1(C(=O)NCCc2c[nH]c3ccccc23)CCOCC1)C(=O)NCCCc1ccccc1	5	0	-3	.	-3	.	.
COc1ccc2c(c1)CN1CN(C3CCCC3)S(=O)(=O)CC21 (stereo not drawn)	-11	-16	-7	0	-16	.	.
C=CCC[C@@H](Cc1ccc(F)cc1)C(=O)OC[C@@H]1CCCN1C(=O)[C@@H](CC=C)CC(=O)N(CCO)Cc1ccccc1	1	-1	4	0	21*	1	1
O=C(Nc1ccc(Cl)c(Cl)c1)C1CCN(c2ncccn2)CC1	-7	-12	-5	1	-23	.	.

High-throughput results: PubChem BioAssay, The Scripps Research Institute Molecular Screening Center
